Experimental data from PubChem BioAssay (NCATS).
Records with an inconclusive call do not appear. Activity calls are given as the source filed them. Calls come from the whole dose curve; as a rule, active = well fitted inhibition curve with a large enough effect; inconclusive = small, poorly fitted or top-dose-only effect; inactive = flat fitted curve, though single readings scatter.

Legend:
Test in all cases: qHTS profiling for inhibitors of Plasmodium falciparum proliferation (AID 504749); note: nearly all actives have a fitted effect of over 60% in size
Details in all cases: P. falciparum in erythrocytes, SYBR Green DNA, 72 h; series mostly up to 28.7 µM
[1] = system: ATS95
In short: (§1)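 Fluorescence of SYBR Green-bound parasite DNA, read at 485/535 nm, served as the growth measure. Infected erythrocytes were cultured with compound 72 h; artemisinin (0.29 uM) and DMSO wells defined the normalization range.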

[2] = system: C2A
In short: as §1

[3] = system: CP211
In short: as §1

[4] = system: CP217
In short: as §1

[5] = system: CP250
In short: as §1

[6] = system: CP252
In short: as §1

[7] = system: CP256
In short: as §1

[8] = system: CP262
In short: as §1

[9] = system: CP269
In short: as §1

[10] = system: CP325
In short: as §1

[11] = system: CP329
In short: as §1

[12] = system: DIV17
In short: as §1

[13] = system: ECU
In short: as §1

[14] = system: FAB9
In short: as §1

[15] = system: N140
In short: as §1

[16] = system: P93_24
In short: as §1

[17] = system: PAD
In short: as §1

[18] = system: PC15
In short: as §1

[19] = system: PC26
In short: as §1

[20] = system: SC27B
In short: as §1

Measured: Potency

CC1(C)[C@@H]2CC[C@]1(C)[C@@H](OC(=O)CSC#N)C2
inactive: all assays above

COc1cccc2c1C(=O)c1c(O)c3c(c(O)c1C2=O)C[C@](O)(C(=O)CO)C[C@@H]3O[C@H]1C[C@H](N)[C@@H](O)[C@H](C)O1
inactive: all assays above
